High-throughput results from PubChem.
Pf growth 96h = P. falciparum growth inhibition at 96 hour, primary screen for plastid delayed-death inhibitors | hit rate 6.9% among 320,000 | P. falciparum luciferase reporter growth, 96 h | Potency, µM (series often up to 28.7 µM), usual class: inhibitors
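96 h incubation, 37 C, 5% CO2, of luciferase-reporter P. falciparum-infected RBCs (2% hematocrit, 0.05% parasitemia final) with test compounds; endpoint luminescence.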
Pf growth 48h = inhibits P. falciparum growth in the first generation, 48 h | P. falciparum luciferase growth in erythrocytes, 48 h | Potency, µM (top dose mostly 28.7 µM), actives largely listed as inhibitors | hit rate 5.9% among 310,000
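Luciferase-expressing parasites in RBCs, 2% Hct / 0.1% parasitemia final; RPMI 1640 + 0.5% Albumax; 37 C, 5% CO2, one generation; luminescence read-out, lower signal = inhibition.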
Shiga toxin inh = inhibitors of Shiga toxin in Vero cells; inhibition, % at 38.7 µM; AID 2315; Vero cells, Shiga toxin protein synthesis inhibition reporter; hit rate 9.2% among 290,000; in the data active = inhibition mostly above about 28%, no sharp cut-off; inactive = mostly below about 43%
AMA1-RON2 inh = inhibitors of Plasmodium falciparum AMA1-RON2 interaction. AlphaScreen AMA1-biotinylated RON2 peptide binding. Potency, µM (titrated, usually from 58.2 µM), actives largely listed as inhibitors. hit rate 0.2% among 360,000. AID 720542; also: nearly all actives have a fitted effect of over 45% in size
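AMA1 (3D7) with his tag at 25 nM final met compounds first, then biotinylated RON2 peptide at 25 nM; detection used donor plus acceptor beads, 10 µg/mL apiece, read by AlphaScreen after 30 min at room temperature.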
SARS PLpro yeast = inhibitors of SARS-CoV papain-like protease in yeast. S. cerevisiae expressing SARS-CoV PLpro, growth rescue. Potency, µM (highest dose often 32.9 µM), most hits filed as activators. hit rate 0.19% among 330,000. AID 485353; calls by dose curve; also: nearly all actives have a fitted effect of over 55% in size
CHX counter = affects cycloheximide protein synthesis inhibition readout, counter-screen. cell reporter, cycloheximide protein synthesis inhibition counterscreen. max response, %. hit rate 12% among 300,000; in the data active = max response mostly above about 13%, no sharp cut-off; inactive = mostly below about 14%; also: read at 38.3 µM for the half of the compounds with a filed dose
Each line names hits and unclear results; the compound was inactive in the other large screens. The list is not random: actives were taken first. Their share in the collection is about 19%. Unless noted, calls follow the shape of the dose curve; as a rule, active = well fitted curve in the direction sought with a large enough effect; inconclusive = small, poorly fitted or top-dose-only effect, or another doubt; inactive = no such curve, though single readings can be large; an effect the other way counts as inactive or inconclusive.

O=Cc1cc2ccccc2nc1SCCCF	Pf growth 48h inconclusive
CCc1noc(C)c1C(=O)NC1CC(C)(C)Cc2c1cnn2-c1ccccc1 (stereo not drawn)	Pf growth 96h 9.28µM (no result: AMA1-RON2 inh)
N#Cc1cccc(C#N)c1Oc1ccc(S(=O)(=O)Nc2ccc(Cl)cc2)cc1	none
O=C(Nc1ncc(Cl)cc1Cl)c1c(F)cccc1Cl	Shiga toxin inh 66
CCc1ccccc1NC(=O)NC1CCCCCCC1	Pf growth 96h inconclusive
CCCCn1c(N)c(N(CCOC)C(=O)c2cc(=O)[nH]c3ccccc23)c(=O)[nH]c1=O	none (no result: Shiga toxin inh, CHX counter)
COc1ccc(CNC(=S)Nc2ccc3nc(N4CCN(C)CC4)cc(C)c3c2)cc1	Pf growth 96h inconclusive, Pf growth 48h inconclusive
CCOC(=O)C1CCCN(CCC(=O)Nc2cc(C)ccc2C)C1 (stereo not drawn)	Pf growth 96h 6.6µM
COc1ccc(/C=N/N2CCOCC2)cc1COc1ccc(F)cc1	Pf growth 48h inconclusive, CHX counter 35.0
Cc1ccc(-n2c(-c3ccccc3)c[n+]3c2CCc2ccccc2-3)c(C)c1	Pf growth 48h 0.93µM
CC(C)[C@H](NC(=O)c1ccccc1)C(=O)OCC(=O)Nc1ccc2c(c1)OCCO2	none
CC(=O)c1sc(NC(=O)C(C)Oc2ccc3c(C)cc(=O)oc3c2)nc1C (stereo not drawn)	none
CCCc1cc(-c2nc(-c3ccc(Cl)cc3)cs2)ccn1	none
CC(=O)N1c2ccc(S(=O)(=O)NCCC(=O)Nc3ccc(F)cc3)cc2CC1C (stereo not drawn)	Pf growth 48h inconclusive
Cc1ccc([N+](=O)[O-])cc1NCC(=O)NN	none
CC(C)CCN(C(=O)COc1ccc(C#N)cc1)c1c(N)n(Cc2ccccc2)c(=O)[nH]c1=O	none (no result: AMA1-RON2 inh)
CN(C)S(=O)(=O)N1CCC(Oc2cccc(C(=O)NCCC3=CCCCC3)c2)CC1	Pf growth 48h inconclusive, Shiga toxin inh 62.6, CHX counter 24.5
C[C@H](CO)N1C[C@H](C)[C@@H](CN(C)C(=O)Nc2ccc3c(c2)OCO3)Oc2ccc(NC(=O)Cn3cnnn3)cc2C1=O	none (no result: Pf growth 96h, Pf growth 48h, Shiga toxin inh, CHX counter)
CCS(=O)(=O)N1CCC(C(=O)Nc2cccc(F)c2)CC1	Pf growth 96h inconclusive
Cc1ccc(Nc2nc(N)nc(CSC(=S)N3CCOCC3)n2)c(C)c1	Shiga toxin inh 72, CHX counter 34
Cc1ccc(-c2cc3cccc[n+]3cc2-c2ccc(C)cc2)cc1	Pf growth 96h inconclusive, Pf growth 48h 0.415µM
NNC(=O)c1ccc(CSc2n[nH]c(=O)[nH]c2=O)cc1	none
CCn1cc(CCCC(=O)NCc2ccc(OC)cc2)c2ccccc21	Pf growth 48h 2.3µM
CCc1ccc(N(C)S(=O)(=O)c2ccc3[nH]cc(C(=O)NCCN4CCOCC4)c(=O)c3c2)cc1	Pf growth 96h inconclusive (no result: Pf growth 48h)
Cc1ccc(C(=O)NC(=S)Nc2ccccc2C(F)(F)F)cc1C	Pf growth 96h inconclusive, Pf growth 48h inconclusive, Shiga toxin inh 37, CHX counter 16
CC(C)c1ccc(NC(=O)Nc2nc(CN)cs2)cc1	none (no result: Pf growth 96h, Pf growth 48h, Shiga toxin inh, SARS PLpro yeast, CHX counter)
c1csc(-c2nn3c(Cn4cnc5ccccc54)nnc3s2)c1	none
O=C(NCCCN1CCOCC1)c1ccc2nc(Cc3ccccc3F)oc2c1	CHX counter 22
O=C1C(Cc2ccccc2)Nc2ncnc(N3CCN(c4ccccc4)CC3)c2N1Cc1ccc(Cl)cc1 (stereo not drawn)	Pf growth 96h 9.3µM, Pf growth 48h 3.7µM (no result: Shiga toxin inh, CHX counter)
Cn1c(=N)n(CC(=O)c2ccccc2)c2ccccc21	CHX counter 23.3
c1ccc(CN=C2NN=C(c3cc4ccccc4o3)CS2)cc1	Pf growth 96h inconclusive, Pf growth 48h inconclusive, Shiga toxin inh 43.9, CHX counter 25.9
O=C(OCc1ccccc1)N1CCC2CC1c1cc(/C=C/CCCSc3ncccn3)ccc12 (stereo not drawn)	none (no result: Pf growth 96h, Pf growth 48h, Shiga toxin inh, SARS PLpro yeast, CHX counter)
Cc1ccc2nc3c(cc(C(=O)NCc4ccco4)c(=N)n3C3CCCC3)c(=O)n2c1	Pf growth 96h inconclusive (no result: AMA1-RON2 inh)
COc1cccc(C2C=C(Nc3ccccc3)C(=O)N2c2ccccc2)c1 (stereo not drawn)	Pf growth 48h inconclusive, Shiga toxin inh 19, CHX counter 27
Cc1cc(OC(C)C(=O)N2C[C@H]3C[C@@H](C2)c2cccc(=O)n2C3)c2c(C)c(C)c(=O)oc2c1 (stereo partly drawn)	Pf growth 96h inconclusive
CCOc1ccc(C2CC(c3cccc(Cl)c3)n3nc(N)nc3N2)cc1 (stereo not drawn)	Pf growth 96h 3.7µM
C/C(=N\NC(=O)c1c(C)nc2ccccn12)c1ccccc1F	none
O=C(NC(=S)Nc1cccnc1)c1cccc(Cl)c1	none (no result: Pf growth 96h, Pf growth 48h, Shiga toxin inh, SARS PLpro yeast, CHX counter)
CCCOC(=O)c1ccc(-c2ccc(C=O)o2)cc1	Pf growth 96h inconclusive, Shiga toxin inh 139, CHX counter 44
O=C(Nc1ccc([N+](=O)[O-])cc1)C1CC1(c1ccccc1)c1ccccc1 (stereo not drawn)	Pf growth 96h inconclusive, Pf growth 48h 11.7µM
CN(C(=O)CC1C(=O)NCCN1Cc1cccc(C(F)(F)F)c1)C1CCOCC1 (stereo not drawn)	none
O=C(Cn1nnc(-c2cccc(C(F)(F)F)c2)n1)N1CCCCCC1	none (no result: Pf growth 48h)
COc1ccc(C)c2sc(N3CCCC3)nc12	none
COc1ccc(Cl)cc1NC(=O)COC(=O)CCCC1=NS(=O)(=O)c2ccccc2N1	Pf growth 96h inconclusive
COc1cccc(CNC(=O)c2ccc(C3SCCS3)cc2)c1	Pf growth 96h inconclusive, CHX counter 26.4
Cc1cc(=O)oc2cc(NC(=O)Cc3ccccc3)ccc12	Shiga toxin inh 45
CCC(C)(C)n1nnnc1C(c1cc(OC)ccc1OC)N1CCC(C(N)=O)CC1 (stereo not drawn)	Pf growth 96h inconclusive
CCOC(=O)C1(CC2CC2)CCN(C(=O)c2cc(C)nc3ccc(CC)cc23)CC1	Pf growth 96h 2.1µM, Pf growth 48h inconclusive
Clc1ccc(N2CCN(c3ccnc(Cl)n3)CC2)cc1	none (no result: Pf growth 96h, Pf growth 48h, Shiga toxin inh, SARS PLpro yeast, CHX counter)
CCN(C(=O)CSc1nc2cc(C(=O)OC)ccc2c(=O)n1Cc1ccco1)c1cccc(C)c1	Pf growth 48h 4.7µM
CS(=O)(=O)N1N=C(c2ccco2)CC1c1ccc(Cl)cc1Cl (stereo not drawn)	Pf growth 96h 5.22µM
Cc1cc(C(=O)Nc2ccc(F)c(Cl)c2)on1	Pf growth 48h inconclusive, CHX counter 19
Cc1ccc(Cn2ncc3c(N4CCOCC4)ncnc32)cc1	none
COc1ccc(Cn2c(=S)[nH]c3cc(OC)c(OC)cc3c2=O)cc1	Pf growth 96h inconclusive, CHX counter 31
Cc1ccc(C(=O)COc2ccc3c(C)cc(=O)oc3c2)cc1	Pf growth 48h inconclusive
C/C(CCc1oc2ccc(Cl)cc2c1-c1ccc(C)o1)=N\O	none
CN(C)c1ccc(-c2nc3ccccc3n2C)cc1	Pf growth 96h inconclusive, CHX counter 24
O=C(NCC1CCCO1)c1ccc2c(c1)OCO2 (stereo not drawn)	none
Cc1cccc(CC(=O)N2CCCC2)c1	none
